Experimental data taken from PubChem BioAssay (NCATS).
Records with an inconclusive call do not appear. Where a call stands in place of a potency, no number is given. A number with no mark means an inactive call. Calls of active or inactive are those of the source. The call rests on the fitted dose curve; in most records, active means well fitted curve in the direction sought with a large enough effect; inconclusive means small, poorly fitted or top-dose-only effect, or another doubt; inactive means no such curve, though single readings can be large; an effect the other way counts as inactive or inconclusive.

Experiments:
[1] = tested on: Zika virus NS2B-NS3 protease; assay: Primary screen GU AMC qHTS for Zika virus inhibitors (AID 1347154); further: nearly all actives have a fitted effect of over 70% in size
Outline: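 Fluorogenic AMC-substrate cleavage by noncovalent NS2B-NS3 protease complex (25 nM, pH 8.0 Tris buffer with Tween 20) followed for 15 minutes at room temperature (~20% conversion). Percent inhibition from ex340/em450 signal change, fitted by 4-parameter Hill equation.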

[2] = tested on: Zika virus NS2B-NS3 protease (unlinked); assay: Optimization of GU AMC qHTS for Zika virus inhibitors: Unlinked NS2B-NS3 protease assay (AID 1347151); further: potency means the concentration at half of the fitted maximal effect; nearly all actives have a fitted effect of over 80% in size
Outline: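 Noncovalent complex of NS2B hydrophilic domain and NS3 protease domain, 25 nM final, in 10 mM Tris-HCl pH 8.0, 0.01% Tween 20. AMC fluorescence change over 15 min at room temperature was fitted to a 4-parameter Hill equation.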

[3] = tested on: Zika virus NS2B-NS3 protease (unlinked complex); assay: Primary screen GU Rhodamine qHTS for Zika virus inhibitors: Unlinked NS2B-NS3 protease assay (AID 1347159); further: nearly all actives have a fitted effect of over 60% in size; further: potency means the concentration at half of the fitted maximal effect
Outline: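 Enzyme 25 nM in Tris-HCl pH 8.0 + 0.01% Tween 20; compounds up to 114 microM, 15 min RT dark; + Rhod110 substrate 1.5 microM; read t0 and 15 min; delta fluorescence → % inhibition → 4-parameter Hill fit.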

[4] = tested on: Zika virus NS2B-NS3 protease (linked construct); assay: Primary screen NINDS Rhodamine qHTS for Zika virus inhibitors (AID 1347160); further: nearly all actives have a fitted effect of over 55% in size; further: potency means the concentration at half of the fitted maximal effect
Outline: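 Enzyme (25 nM, linked NS2B-NS3) was preincubated 15 min with compound in 10 mM Tris-HCl pH 8.0, 0.01% Tween 20. Rhodamine110 substrate (1.5 microM) was then added and fluorescence read at start and after 15 min.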

[5] = tested on: Zika virus NS2B-NS3 protease (unlinked complex); assay: Confirmatory screen GU AMC qHTS for Zika virus inhibitors (AID 1347153); further: nearly all actives have a fitted effect of over 70% in size
Outline: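 Fluorescence change (ex 340/em 450 nm) over 15 min, ~20% substrate conversion, normalized to no-inhibitor and no-enzyme controls, then Hill-fitted. Unlinked protease at 25 nM; AMC peptide 10 µM.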

[6] = Confirmatory screen NINDS Rhodamine qHTS for Zika virus inhibitors (AID 1347161); further: nearly all actives have a fitted effect of over 60% in size; further: potency means the concentration at half of the fitted maximal effect;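 on activity change, negative = inhibition: purified Zika NS2B-NS3 protease with linked NS2B cofactor domain and Rhodamine110 peptide substrate; series mostly up to about 110 µM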
Outline: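 Single-chain NS2B-NS3 protease, 25 nM, pH 8.0; compounds preincubated 15 min. Activity: Rhodamine110 release from 1.5 microM substrate over 15 min, room temperature, data fitted to 4-parameter Hill.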

Furin (Homo sapiens) = Furin (Homo sapiens) (UniProt P09958); assay: Furin counterscreen qHTS for Zika virus inhibitors (AID 1347149);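 further: purified recombinant full-length human furin enzyme at 5 nM; fluorescence gain from furin cutting a BOC-RVRR-AMC peptide substrate over 15 min; top concentration of the series differs between compounds; nearly all actives have a fitted effect of over 70% in size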
Outline: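 Counterscreen measures cleavage of 2 microM BOC-RVRR-AMC, below its ~15 microM Km, by 5 nM full-length human furin at pH 7.0 after a 15-min compound preincubation. Inhibition derives from the 15-min fluorescence increase at 37C.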

[7] = Confirmatory screen GU Rhodamine qHTS for Zika virus inhibitors qHTS (AID 1347157); further: potency means the concentration at half of the fitted maximal effect; nearly all actives have a fitted effect of over 70% in size
Outline: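 A qHTS format was used, with compound concentrations ranging up to 114 microM. Each compound was preincubated with 25 nM NS2B-NS3 protease, and the substrate was then added at 1.5 microM. Curves were fitted with a 4-parameter Hill model.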

[8] = ZIKV-mCherry secondary qHTS for Zika virus inhibitors (AID 1347158); further: top concentration of the series differs between compounds
Outline: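 Compounds were tested in Vero monkey kidney cells infected with recombinant mCherry-expressing Zika virus at MOI 1 for 48-72 h at 37 °C. Fixed cells were nuclear-stained and imaged, and infection rate was taken as the fraction of mCherry-positive cells.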

Chain of Furin (Homo sapiens) (P09958 whole entry, looked up): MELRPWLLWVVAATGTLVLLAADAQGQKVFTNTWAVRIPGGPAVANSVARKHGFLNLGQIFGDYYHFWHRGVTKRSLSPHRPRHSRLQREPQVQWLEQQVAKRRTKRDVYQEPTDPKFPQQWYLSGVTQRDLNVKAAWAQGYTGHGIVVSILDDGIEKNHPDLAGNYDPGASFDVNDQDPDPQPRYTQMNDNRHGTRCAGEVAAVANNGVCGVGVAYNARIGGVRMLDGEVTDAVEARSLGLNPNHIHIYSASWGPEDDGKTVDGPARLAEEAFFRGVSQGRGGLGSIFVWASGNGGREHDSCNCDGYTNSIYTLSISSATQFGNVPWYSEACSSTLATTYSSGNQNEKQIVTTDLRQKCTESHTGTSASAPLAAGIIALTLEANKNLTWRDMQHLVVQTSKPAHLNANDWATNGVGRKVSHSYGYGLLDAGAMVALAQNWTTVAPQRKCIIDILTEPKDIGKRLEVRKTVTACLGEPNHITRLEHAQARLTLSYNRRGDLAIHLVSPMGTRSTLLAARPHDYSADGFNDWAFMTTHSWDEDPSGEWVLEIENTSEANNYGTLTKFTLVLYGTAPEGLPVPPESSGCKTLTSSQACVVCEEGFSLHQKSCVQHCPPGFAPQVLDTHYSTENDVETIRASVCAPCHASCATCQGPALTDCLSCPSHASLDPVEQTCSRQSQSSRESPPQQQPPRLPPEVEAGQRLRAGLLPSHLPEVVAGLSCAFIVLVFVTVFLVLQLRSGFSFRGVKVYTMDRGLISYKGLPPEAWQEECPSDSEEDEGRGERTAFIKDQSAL

For `CNC(=O)[C@H](Cc1c[nH]c2ccccc12)NC(=O)[C@@H](CC(=O)NO)CC(C)C`, the outcome [1] was “inactive”.

Molecule `CC/C=C\C/C=C\C/C=C\CCCCCCCC(=O)O` has an activity change, negative = inhibition [1] of -0.651% [at 6.83 µM].

With `C[C@@](Cc1ccc(O)c(O)c1)(NN)C(=O)O` the outcome [1] was “inactive”.

For `Oc1ccc(/C=C/c2cc(O)cc(O)c2)cc1`, the Potency [2] was 26.7 µM (active).

For `CO[C@H]1C[C@@H]2CC[C@@H](C)[C@@](O)(O2)C(=O)C(=O)N2CCCC[C@H]2C(=O)O[C@H]([C@H](C)C[C@@H]2CC[C@@H](OC(=O)C(C)(CO)CO)[C@H](OC)C2)CC(=O)[C@H](C)/C=C(\C)[C@@H](O)[C@@H](OC)C(=O)[C@H](C)C[C@H](C)/C=C/C=C/C=C/1C`, the Potency [3] was “inactive” and the Potency [4] was “inactive”.

In the case of `CC(C)(C)c1ccc(CN2CCN(C(c3ccccc3)c3ccc(Cl)cc3)CC2)cc1` (stereo not drawn), the Potency [3] is reported as “inactive” and the Potency [4] is reported as “inactive”.

With `CC/C=C\C/C=C\C/C=C\C/C=C\C/C=C\C/C=C\CCC(=O)O` the outcome [1] was “inactive”.

With `C[C@]12CC[C@@H]3c4ccc(OC(=O)c5ccccc5)cc4CC[C@H]3[C@@H]1CC[C@@H]2O` the Potency [4] was “inactive”.

For `CCN(CC)CCOCCOC(=O)C(CC)(CC)c1ccccc1`, the Potency [3] was “inactive” and the Potency [4] was “inactive”.

In the case of `CO[C@H]1C[C@H](O[C@@H]2/C(C)=C/C[C@@H]3C[C@@H](C[C@]4(CC[C@H](C)[C@@H](C5CCCCC5)O4)O3)OC(=O)[C@@H]3C=C(C)/C(=N/O)[C@H]4OC/C(=C\C=C\[C@@H]2C)[C@]43O)O[C@@H](C)[C@@H]1O`, the outcome [5] is reported as “inactive” and the Potency [6] is reported as “inactive”.

In the case of `CCOC(=O)C1=C(COCCN)NC(C)=C(C(=O)OC)C1c1ccccc1Cl` (stereo not drawn), the outcome [1] is reported as “inactive”.

For `N[C@@H](Cc1cc(I)c(Oc2ccc(O)c(I)c2)c(I)c1)C(=O)O`, the outcome (Furin (Homo sapiens)) was “inactive”, the Potency [3] was 14.1 µM (active) and the Potency [6] was “inactive”.

For `CC1(C)C(\C=C/C=C\C=C/C=C2/N(CCCCS(=O)(=O)O)c3ccc4ccccc4c3C2(C)C)=[N+](CCCCS(=O)(=O)[O-])c2ccc3ccccc3c21`, the Potency [7] was 3.98 µM (active), the outcome [8] was “inactive” and the Potency [6] was 5.62 µM (active).

With `Cc1cc(-c2ccc(N=Nc3ccc4c(S(=O)(=O)O)cc(S(=O)(=O)O)c(N)c4c3O)c(C)c2)ccc1N=Nc1ccc2c(S(=O)(=O)O)cc(S(=O)(=O)O)c(N)c2c1O` the outcome (Furin (Homo sapiens)) was “inactive” and the outcome [8] was “inactive”.

With `O=C(O)CCC(=O)c1ccc(-c2ccccc2)cc1` the outcome [1] was “inactive”.

With `C=C1CC[C@H](O)CC1=C/C=C1\CCC[C@]2(C)[C@@H]([C@H](C)/C=C/[C@H](C)C(C)C)CC[C@@H]12` the Potency [3] was 11.2 µM (active) and the Potency [4] was 12.6 µM (active).

In the case of `CN(C)CCCSc1ccccc1NC(=O)/C=C/c1ccccc1`, the outcome [1] is reported as “inactive”.

In the case of `Nc1ccc(N=Nc2ccccc2)c(N)n1`, the outcome [1] is reported as “inactive”.

For `C=C1[C@H](CO)[C@@H](O)C[C@@H]1n1cnc2c(=O)[nH]c(N)nc21`, the Potency [3] was “inactive” and the Potency [4] was “inactive”.

In the case of `CC(=O)Nc1ccc(NC(=S)NC(=O)c2ccc(C(C)(C)C)cc2)cc1`, the Potency [3] is reported as “inactive” and the Potency [4] is reported as “inactive”.

For `O=C(O)CCC/C=C\C[C@@H]1[C@@H](/C=C/[C@@H](O)COc2cccc(Cl)c2)[C@H](O)C[C@@H]1O`, the outcome [1] was “inactive”.
